Assay results: PubChem BioAssay AID743171 (National Center for Advancing Translational Sciences (NCATS), 2013)
Values joined by “and” are separate entries in the source; they are usually repeats but may differ in a detail not shown here. Equal entries are not always repeated. Results filed as inconclusive are left out. Active and inactive are the calls of the source. The call rests on the fitted dose curve; in most records, active means well fitted inhibition curve with a large enough effect; inconclusive means small, poorly fitted or top-dose-only effect; inactive means flat fitted curve, though single readings scatter.

Target: 15-hydroxyprostaglandin dehydrogenase [NAD(+)] (Homo sapiens) (UniProt P15428)
Sequence (P15428 whole entry, looked up): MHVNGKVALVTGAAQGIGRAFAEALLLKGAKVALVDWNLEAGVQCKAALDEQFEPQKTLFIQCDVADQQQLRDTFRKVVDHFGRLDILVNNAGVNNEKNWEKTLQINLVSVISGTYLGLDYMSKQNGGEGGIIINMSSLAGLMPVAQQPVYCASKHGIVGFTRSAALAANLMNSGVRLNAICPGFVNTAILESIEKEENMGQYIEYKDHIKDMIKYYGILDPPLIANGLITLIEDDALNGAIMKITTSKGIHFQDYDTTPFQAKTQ
Experiment: Extended Characterization of HPGD Inhibitors: Activity in Primary Assay (HPGD)
Conditions: recombinant HPGD, NADH fluorescence, PGE2 substrate; series mostly up to 57.1 µM
Description: The central role of HPGD is to inactivate prostaglandins such as prostaglandin E2 (PGE2) or prostaglandin D2 (PGD2). These prostaglandins are involved in a number of processes, including inflammation, differentiation, and cellular signaling, which makes HPGD an important target for pharmacological intervention. Inhibition of 15-PGDH (HPGD) activity was screened by utilizing prostaglandin as an electron donor and NAD+ as an electron acceptor/cofactor. An increase in the fluorescence intensity due to conversion of NAD+ to NADH was used to measure the enzyme activity. All compounds were screened using a qHTS approach, where compounds are assayed using at least seven concentrations to generate concentration-response curves for every compound. Briefly, qHTS uses an inter-plate dilution method where the first plate contains the highest concentration of a set of compounds in DMSO, while subsequent plates contain the same compounds in the same well locations, but at successive lower concentrations. NIH Chemical Genomics Center [NCGC] NIH Molecular Libraries Probe Centers Network [MLPCN] MLPCN Grant: MH084681 Assay Submitter (PI): Structural Genomics Consortium
Three uL of enzyme (20 nM final concentration) were dispensed to 1536-well Greiner black solid bottom plates. Compounds (23 nL) were transferred via Kalypsys PinTool. The plates were incubated for 15 min at room temperature, and then 1 uL of substrate/cofactor solution (Substrate/cofactor solution: 1 mM NAD+ and 30 uM prostaglandin (Sigma, prostaglandin E2, #P5640)) were added to start the reaction. The plates were immediately transferred to and read 4 times every 30 seconds on a ViewLux High-throughput CCD imager (Perkin-Elmer) using 340 nm excitation and 450 nm emission fluorescence protocol. The fluorescence intensity difference between the last and the first time points, normalized against controls, was used to compute reaction progress.

Row | SMILES | Potency
1 | Cc1cc(-c2nnc3n2CCCCC3)c(C)n1-c1cccc(C(F)(F)F)c1 | 48.2 nM (active)
2 | Cc1cccc(-n2cnc3cc(C(=O)N4CCC(N5CCOCC5)CC4)ccc32)c1 | inactive
3 | Cc1cccc(-n2cnc3cc(C(=O)N4CCCC(C)(C)C4)ccc32)c1 | 68.1 nM (active)
4 | Cc1cc(-c2nnc3n2CCCCC3)c(C)n1-c1ccc(C#N)cc1 | 96.1 nM (active)
5 | CCCCn1cnc2cc(C(=O)N3CCCCC3)ccc21 | 68.1 nM (active)
6 | Brc1cnc2nc(SCc3ccccn3)[nH]c2c1 | 3410 nM (active)
7 | Fc1cccc(CSc2nc3ncc(Br)cc3[nH]2)c1 | 341 nM (active)
8 | O=C(c1ccc2c(c1)ncn2-c1ccccc1)N1CCCCC1 | 21.5 nM (active)
9 | Cc1ccc(-n2c(C)cc(-c3nnc4n3CCCCC4)c2C)cc1 | 34.1 nM (active)
10 | Cc1cc(-c2nnc3n2CCCCC3)c(C)n1-c1ccc(Br)cc1 | 48.2 nM (active)
11 | Cc1cccc(-n2cnc3cc(C(=O)N4CCCC(C(F)(F)F)C4)ccc32)c1 (stereo not given) | 68.1 nM (active)
12 | CCOC(=O)c1ccc(-n2c(C)cc(-c3nnc4n3CCCCC4)c2C)cc1 | 38.3 nM (active)
13 | Cc1cccc(-n2cnc3cc(C(=O)NC4CCCCC4)ccc32)c1 | 3040 nM (active)
14 | N#Cc1ccc(CSc2nc3ncc(Br)cc3[nH]2)cc1 | 482 nM (active)
15 | COc1ccc(-n2cnc3cc(C(=O)N4CCCCC4)ccc32)cc1 | 19.2 nM (active)
16 | O=[N+]([O-])c1ccccc1CSc1nc2ncc(Br)cc2[nH]1 | 96.1 nM (active)
17 | Cc1cc(-c2nnc3n2CCC3)c(C)n1-c1ccccc1 | 3040 nM (active)
18 | Cc1ccc(-n2cnc3cc(C(=O)N4CCCCC4)ccc32)cc1 | 19.2 nM (active)
19 | COc1ccccc1-n1cnc2cc(C(=O)N3CCCCC3)ccc21 | 27.1 nM (active)
20 | Cc1cc(-c2nnc3n2CCCCC3)c(C)n1-c1ccccc1 | 121 nM (active) and 54.1 nM (active) and 68.1 nM (active)

Row | SMILES | Potency
21 | CC(C)(C)c1ccc(CSc2nc3ncc(Br)cc3[nH]2)cc1 | inactive
22 | FC(F)(F)c1ccc(-c2nc(-c3nnc4n3CCCCC4)c(C(F)(F)F)o2)cc1 | inactive
23 | CCCCNC(=O)c1ccc2c(c1)ncn2-c1cccc(C)c1 | 1360 nM (active)
24 | c1ccc(-n2cc(-c3nnc4n3CCCCC4)c3ccccc32)cc1 | 681 nM (active)
25 | Cc1cccc(-n2cnc3cc(C(=O)N4CC(C)CC(C)C4)ccc32)c1 (stereo not given) | 271 nM (active)
26 | Cc1cccc(-n2cnc3cc(C(=O)N4CCC(Br)CC4)ccc32)c1 | 76.4 nM (active)
27 | Clc1cccc(CSc2nc3ncc(Br)cc3[nH]2)c1 | 242 nM (active)
28 | CC(C)c1cccc(-n2cnc3cc(C(=O)N4CCCCC4)ccc32)c1 | 68.1 nM (active)
29 | CC(C)(C)c1cccc(-n2cnc3cc(C(=O)N4CCCCC4)ccc32)c1 | 171 nM (active)
30 | N#Cc1ccccc1CCc1nc2ncc(Br)cc2[nH]1 | 19200 nM (active)
31 | Cc1cccc(-n2cnc3cc(C(=O)N4CCCC(c5ccccc5)C4)ccc32)c1 (stereo not given) | 429 nM (active)
32 | Cc1cc(-c2nnc3n2CCCCCC3)c(C)n1-c1ccccc1 | 242 nM (active)
33 | COc1ccc(CSc2nc3ncc(Br)cc3[nH]2)cc1F | 85.7 nM (active)
34 | Cc1cc(-c2nnc3n2CCCC3)c(C)n1-c1ccccc1 | 192 nM (active)
35 | Cc1cc(-c2nnc3n2CCCCC3)c(C)n1-c1cccc2ccccc12 | 54.1 nM (active) and 108 nM (active)
36 | O=[N+]([O-])c1cccc(CSc2nc3ncc(Br)cc3[nH]2)c1 | 68.1 nM (active)
37 | Cc1cc(-c2nnc3n2CCCCC3)c(C)n1-c1ccc(Cl)c(Cl)c1 | 21.5 nM (active)
38 | Cc1cc(-c2nnc3n2CCCCC3)c(C)n1-c1ccc(C(F)(F)F)cc1 | 68.1 nM (active)
39 | Cc1cccc(-n2cnc3cc(C(=O)N4CCCCCC4)ccc32)c1 | 27.1 nM (active)
40 | Brc1cnc2nc(SCc3ccncc3)[nH]c2c1 | 1520 nM (active)
